The text below walks through data of the antibiotic and cytotoxicity screens of Wong et al. (2023).

Structures are written as SMILES. Screen size: about 39,000 compounds; about 3,300 (8.5%) were called active. This excerpt belongs to a sample that is enriched for actives.

The test system of this test is HepG2. Kind of test: cytotoxicity call (relative viability < 0.9). The note with it: 10 µM.
`Nc1cnc(Cl)nc1N`: the cytotoxicity call is “inactive”.

Turning to `C[C@@H]1CN([C@H](C)CO)C(=O)c2cc(NC(=O)Nc3ccc4c(c3)OCO4)ccc2O[C@@H](C)CCCCO[C@@H]1CN(C)S(=O)(=O)c1ccccc1`, the cytotoxicity call was “inactive”.

As for `C[C@H]1CN([C@@H](C)CO)C(=O)c2cccc(NC(=O)Nc3ccccc3)c2O[C@H]1CN(C)Cc1ccc(-c2ccccc2)cc1`, the cytotoxicity call is “inactive”.

`C[C@@H]1CCCCO[C@@H](CN(C)CC2CC2)[C@H](C)CN([C@H](C)CO)C(=O)c2cc(NC(=O)Nc3ccccc3)ccc2O1`: the cytotoxicity call is “inactive”.

Regarding `C=CCC[C@@H](Cc1ccc(F)cc1)C(=O)OC[C@H](Cc1c[nH]c2ccccc12)NC(=O)[C@@H](CC=C)CC(=O)N[C@H](CO)Cc1ccccc1`, the cytotoxicity call is “inactive”.

`C[C@H]1CCCCO[C@H](CN(C)C(=O)NC2CCCCC2)[C@@H](C)CN([C@@H](C)CO)C(=O)c2cc(NC(=O)c3ccccc3)ccc2O1`: the cytotoxicity call was “inactive”.

As to `C[C@@H]1CN([C@@H](C)CO)S(=O)(=O)c2ccc(C#Cc3cccc(F)c3)cc2O[C@@H]1CN(C)S(=O)(=O)c1ccccc1F`, the cytotoxicity call is “inactive”.

Regarding `COc1ccc(S(=O)(=O)Nc2ccc3c(c2)C(=O)N([C@@H](C)CO)C[C@@H](C)[C@@H](CN(C)S(=O)(=O)c2ccc(Cl)cc2)OCCCC[C@@H](C)O3)cc1`, the cytotoxicity call is “inactive”.

As for `CN(Cc1ccc(C(C)(C)C)cc1)Cc1cccc2ccccc12`, the cytotoxicity call is “inactive”.

Regarding `C[C@H](CO)N1C[C@H](C)[C@@H](CN(C)C(=O)Nc2ccccc2)Oc2cc(C#C[C@@H](C)O)ccc2S1(=O)=O`, the cytotoxicity call was “inactive”.

As for `CN1CCN(C(=O)C[C@H]2CC[C@@H]3[C@@H](COc4ccc(NC(=O)C5CCCCC5)cc4C(=O)N3C)O2)CC1`, the cytotoxicity call is “inactive”.

Regarding `C[C@@H]1CN([C@@H](C)CO)C(=O)CCCn2nncc2CO[C@H]1CN(C)C(=O)Nc1ccc(N2CCN(C)CC2)cc1`, the cytotoxicity call is “inactive”.

Turning to `CCS(=O)(=O)N1C[C@]2(CN(C2)C(=O)CN2CCOCC2)c2c(n(c3cc(ccc23)OC)C)[C@H]1CO`, the cytotoxicity call is “inactive”.

Regarding `CCCC(=O)Nc1ccc2c(c1)C(=O)N(C)C[C@@H](OC)[C@H](C)CN(S(=O)(=O)c1cn(C)cn1)[C@H](C)CO2`, the cytotoxicity call is “inactive”.

Turning to `C[C@@H]1CN([C@H](C)CO)C(=O)Cc2cc(NC(=O)Nc3ccc4c(c3)OCO4)ccc2O[C@@H]1CN(C)C(=O)Nc1ccc(C(F)(F)F)cc1`, the cytotoxicity call was “active”.

For the compound `O=C(C[C@@H]1C[C@@H]2c3cc(NC(=O)c4ccc5c(c4)OCO5)ccc3O[C@@H]2[C@H](CO)O1)NCCN1CCCCC1`, the cytotoxicity call was “inactive”.

`COc1ccccc1CNC(=O)C[C@H]1C[C@H]2c3cc(NC(=O)C4CCOCC4)ccc3O[C@H]2[C@H](CO)O1`: the cytotoxicity call was “inactive”.

In the case of `O=C(C[C@@H]1C=C[C@H](NC(=O)c2cccc(F)c2)[C@@H](CO)O1)NCCN1CCCC1`, the cytotoxicity call is “inactive”.

On to `Cc1cc(C)nc(C#N)n1`, for which the cytotoxicity call is “inactive”.

On to `COc1ccc2c3c(n(c2c1)C)[C@@H](CO)N(Cc1cc(cc(c1)OC)OC)C[C@]13CCN(CC1)S(=O)(=O)c1cn(cn1)C`, for which the cytotoxicity call was “inactive”.

Turning to `C[C@H](CO)N1C[C@H](C)[C@@H](CN(C)S(=O)(=O)c2cn(C)cn2)OCc2ccccc2-c2c(n(C)c3ccccc23)C1=O`, the cytotoxicity call was “inactive”.

For the compound `C[C@H](CO)N1C[C@H](C)[C@H](CN(C)Cc2ccc(C(F)(F)F)cc2)Oc2c(NC(=O)c3ccc(-c4nccs4)cc3)cccc2C1=O`, the cytotoxicity call is “inactive”.

Turning to `C=C(C)C1=NC(C)(C)C[C@H](C)O1`, the cytotoxicity call is “inactive”.

Regarding `COc1ccc(S(=O)(=O)N(C)C[C@@H]2OCCCC[C@H](C)Oc3ccc(NC(=O)c4ccccc4)cc3C(=O)N([C@@H](C)CO)C[C@H]2C)cc1`, the cytotoxicity call is “active”.

For `C[C@@H]1CN([C@H](C)CO)S(=O)(=O)c2ccc(C#CCN(C)C)cc2O[C@H]1CN(C)S(C)(=O)=O`, the cytotoxicity call was “inactive”.

Turning to `C=CCC[C@@H](Cc1ccc(F)cc1)C(=O)OC[C@@H](NC(=O)[C@@H](CC=C)CC(=O)N[C@@H](CO)Cc1ccccc1)C(C)(C)C`, the cytotoxicity call was “inactive”.

Consider `Cc1cc(O)c(C(=O)/C=C/N(C)C)c(=O)o1`, for which the cytotoxicity call is “inactive”.

Turning to `CC(=O)N1CCC(C(=O)O)CC1`, the cytotoxicity call is “inactive”.

Turning to `C[C@H]1CN([C@@H](C)CO)C(=O)c2cc(NC(=O)CCC(F)(F)F)ccc2O[C@H]1CN(C)Cc1ccc(Oc2ccccc2)cc1`, the cytotoxicity call is “active”.

As to `CC(C)CC#Cc1cnc2c(c1)C(=O)N([C@H](C)CO)C[C@H](C)[C@H](CN(C)S(=O)(=O)c1cn(C)cn1)O2`, the cytotoxicity call was “inactive”.

`NS(=O)(=O)C#Cc1ccccc1`: the cytotoxicity call is “active”.

For the compound `COc1ccc(CN(C)C[C@H]2OCCCC[C@H](C)Oc3ccc(NC(=O)Nc4ccc(OC)cc4)cc3C(=O)N([C@H](C)CO)C[C@@H]2C)cc1`, the cytotoxicity call was “active”.

Turning to `C[C@H](CO)N1C[C@H](C)[C@H](CN(C)S(C)(=O)=O)Oc2c(NS(=O)(=O)c3cn(C)cn3)cccc2C1=O`, the cytotoxicity call was “active”.

As to `C[C@H](CO)N1C[C@H](C)[C@H](CN(C)S(C)(=O)=O)Oc2c(NC(=O)Nc3ccccc3)cccc2C1=O`, the cytotoxicity call is “inactive”.

On to `COc1ccc(N2CCN(c3nc(NCCO)nc(N4CCOCC4)n3)CC2)cc1`, for which the cytotoxicity call was “inactive”.

Turning to `C[C@H]1CN([C@@H](C)CO)C(=O)c2cc(C#Cc3ccccc3F)cnc2O[C@H]1CN(C)C(=O)C1CCOCC1`, the cytotoxicity call is “inactive”.

`COc1ccc2c3c([nH]c2c1)[C@@H](CO)N(CC1CCOCC1)C[C@]13CCN(CC1)C(=O)C1CCOCC1`: the cytotoxicity call was “inactive”.

In the case of `C[C@@H]1CCCCO[C@H](CN(C)CC2CCCCC2)[C@H](C)CN([C@@H](C)CO)C(=O)c2cc(NC(=O)Nc3ccccc3)ccc2O1`, the cytotoxicity call is “active”.

For the compound `C[C@H]1CN([C@@H](C)CO)S(=O)(=O)c2ccc(C#Cc3ccccc3)cc2O[C@@H]1CN(C)C(=O)c1ccccn1`, the cytotoxicity call is “inactive”.

Turning to `C[C@@H]1CCCCO[C@H](CN(C)C(=O)Nc2ccc(F)cc2)[C@H](C)CN([C@@H](C)CO)C(=O)c2cc(NC(=O)c3ccccc3)ccc2O1`, the cytotoxicity call is “inactive”.

In the case of `C[C@@H]1CN([C@H](C)CO)C(=O)c2cc(NC(=O)Cc3ccccc3)ccc2O[C@@H](C)CCCCO[C@H]1CN(C)Cc1ccc(C(F)(F)F)cc1`, the cytotoxicity call was “active”.

In the case of `C[C@@H]1CN([C@H](C)CO)C(=O)Cc2cc(NC(=O)Nc3ccc(C(F)(F)F)cc3)ccc2O[C@@H]1CN(C)S(C)(=O)=O`, the cytotoxicity call was “inactive”.

With `C[C@@H]1CCCCO[C@@H](CN(C)C(=O)Nc2ccc(F)cc2)[C@H](C)CN([C@H](C)CO)C(=O)c2cc(NC(=O)C3CCCCC3)ccc2O1`, the cytotoxicity call was “inactive”.

Turning to `COc1ccc(NC(=O)N(C)C[C@@H]2Oc3ccc(NC(=O)CCCCCC(=O)Nc4ccccc4N)cc3CC(=O)N([C@@H](C)CO)C[C@@H]2C)cc1`, the cytotoxicity call is “inactive”.

As for `C/C=C/c1ccc2c(c1)O[C@H](CN(C)S(=O)(=O)c1ccc(F)cc1)[C@H](C)CN([C@H](C)CO)S2(=O)=O`, the cytotoxicity call was “inactive”.

Regarding `C[C@@H]1CN([C@@H](C)CO)C(=O)c2cc(NS(=O)(=O)c3cccs3)ccc2O[C@@H](C)CCCCO[C@H]1CN(C)Cc1ccccc1`, the cytotoxicity call is “active”.

Consider `OCCN1CNC(=S)NC1`, for which the cytotoxicity call is “inactive”.

On to `COc1ccc(NC(=O)N(C)C[C@H]2Oc3c(NC(=O)CCCCCC(=O)Nc4ccccc4N)cccc3C(=O)N([C@@H](C)CO)C[C@H]2C)cc1`, for which the cytotoxicity call was “inactive”.

For `CS(=O)(=O)c1ncc(Cl)c(C(=O)NCCc2ccc(S(N)(=O)=O)cc2)n1`, the cytotoxicity call is “inactive”.

In the case of `Cc1noc(C)c1NC(=O)N[C@@H]1C=C[C@@H](CC(=O)N2CCN(C)CC2)O[C@@H]1CO`, the cytotoxicity call was “inactive”.

With `COc1ccc([C@@H](O)[C@@H](CCO)OC)cc1O`, the cytotoxicity call is “inactive”.

In the case of `COc1ccc(S(=O)(=O)Nc2ccc3c(c2)C(=O)N([C@@H](C)CO)C[C@H](C)[C@H](CN(C)Cc2ccc(C(F)(F)F)cc2)OCCCC[C@@H](C)O3)cc1`, the cytotoxicity call is “inactive”.

Consider `COc1ccc(S(=O)(=O)N(C)C[C@@H]2OCCCC[C@H](C)Oc3ccc(NC(=O)Nc4ccccc4)cc3C(=O)N([C@H](C)CO)C[C@@H]2C)cc1`, for which the cytotoxicity call is “inactive”.

As to `C[C@H]1CCCCO[C@H](CN(C)S(=O)(=O)c2ccc(Cl)cc2)[C@@H](C)CN([C@@H](C)CO)C(=O)c2cc(NC(=O)c3ccncc3)ccc2O1`, the cytotoxicity call was “inactive”.

With `C[C@H](CO)N1C[C@H](C)[C@H](CN(C)Cc2ccc(C(F)(F)F)cc2)Oc2ccc(NS(=O)(=O)c3ccc(Cl)cc3)cc2CC1=O`, the cytotoxicity call was “active”.

As to `COc1ccccc1S(=O)(=O)N(C)C[C@H]1Oc2cc(Br)ccc2S(=O)(=O)N([C@H](C)CO)C[C@H]1C`, the cytotoxicity call is “inactive”.

Take `C[C@@H]1CN([C@@H](C)CO)C(=O)c2cccc(NS(=O)(=O)c3cn(C)cn3)c2O[C@@H]1CN(C)S(C)(=O)=O`: the cytotoxicity call was “inactive”.

Turning to `C[C@@H]1CCCCO[C@@H](CN(C)C(=O)CCC(F)(F)F)[C@H](C)CN([C@@H](C)CO)C(=O)c2cc(NC(=O)Nc3ccccc3)ccc2O1`, the cytotoxicity call is “inactive”.

Turning to `CC(=O)Oc1ccc(-c2cc(=O)c3c(OC(C)=O)cc(OC(C)=O)cc3o2)cc1`, the cytotoxicity call is “inactive”.

Turning to `COc1ccc(-c2coc3cc(O)ccc3c2=O)c(OC)c1OC`, the cytotoxicity call was “inactive”.

For the compound `C[C@@H]1CCCCO[C@@H](CN(C)Cc2ccc(C(F)(F)F)cc2)[C@H](C)CN([C@@H](C)CO)C(=O)c2cc(NS(=O)(=O)c3ccccc3)ccc2O1`, the cytotoxicity call was “active”.

`C[C@@H]1CCCCO[C@H](CN(C)S(=O)(=O)c2cccs2)[C@H](C)CN([C@H](C)CO)C(=O)c2cc(NC(=O)Cc3ccccc3)ccc2O1`: the cytotoxicity call was “inactive”.

`COCC#Cc1ccc2c(c1)O[C@@H](CN(C)C(=O)c1ccccc1)[C@H](C)CN([C@H](C)CO)S2(=O)=O`: the cytotoxicity call was “inactive”.
